# Data: the supplement of paper PMC10037445
# Over roughly 2,900 compounds, “IRF Lucia reporter activity, fold change vs agonist alone” has its median near 0.9; the highest 2% begin near 2.8. This excerpt belongs to a sample that is enriched for the highest values.
# How the values were obtained:
# [1] = system: RAW-Dual; experiment: IRF Lucia reporter activity, fold change vs agonist alone; higher = enhanced IRF activity; conditions: agonist: MPLA (TLR4) […]
# Outline: (§1)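 RAW-Dual macrophages (50,000 cells/well in DMEM, 384-well plates) received 50 nL of library stock by pin tool, then a PRR agonist 1 h later, and were kept at 37 °C, 5% CO2. After 20 hours, supernatant was read for IRF by QuantiLuc luminescence and for NF-κB by QuantiBlue absorbance at 620 nm. Reporter activity is fold change over agonist-alone wells. Cytotoxic wells had IncuCyte confluency below 70% of agonist controls in both mask sets.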
# [2] = system: RAW-Dual; experiment: IRF Lucia reporter activity, fold change vs agonist alone; cytotoxicity flag (confluency mask): cytotoxic (confluency <70% of control); higher = enhanced IRF activity
# Outline: as §1
# [3] = system: RAW-Dual; experiment: IRF Lucia reporter activity, fold change vs agonist alone; cytotoxicity flag (confluency mask): not cytotoxic; higher = enhanced IRF activity
# Outline: as §1
# [4] = library stock concentration (final ~1000-fold dilution): 10 mM, cytotoxicity flag (confluency mask): not cytotoxic
# [5] = agonist: 3'3'-cGAMP (STING) 10 ug/mL
# [6] = library stock concentration (final ~1000-fold dilution): 10 mM, cytotoxicity flag (confluency mask): cytotoxic (confluency <70% of control)
smiles,measurement,setting,value
COC(C(=O)N1Cc2[nH]nc(NC(=O)c3ccc(N4CCN(C)CC4)cc3)c2C1)c1ccccc1 (configuration not stated),IRF Lucia reporter activity,[1]; [4],0.147
Cn1cncc1C(N)(c1ccc(Cl)cc1)c1ccc2c(c1)c(-c1cccc(Cl)c1)cc(=O)n2C (configuration not stated) (library stock concentration (final ~1000-fold dilution): 10 mM),IRF Lucia reporter activity,[2]; [5],0.374
same,IRF Lucia reporter activity,[2]; agonist: LPS (TLR4) 0.1 ug/mL,0.641
Cn1cncc1C(N)(c1ccc(Cl)cc1)c1ccc2c(c1)c(-c1cccc(Cl)c1)cc(=O)n2C (configuration not stated),IRF Lucia reporter activity,[1]; [6],0.481
COC(=O)NC(C(=O)N1CC2(CC2)CC1c1ncc(-c2ccc3c(c2)C(F)(F)c2cc(-c4ccc5nc(C6C7CCC(C7)N6C(=O)C(NC(=O)OC)C(C)C)[nH]c5c4)ccc2-3)[nH]1)C(C)C (configuration not stated) (library stock concentration (final ~1000-fold dilution): 10 mM),IRF Lucia reporter activity,[3]; [5],0.913
same,IRF Lucia reporter activity,[3]; agonist: LPS (TLR4) 0.1 ug/mL,1.23
COCC1CC(c2ncc(-c3ccc4c(c3)COc3cc5c(ccc6[nH]c(C7CCC(C)N7C(=O)C(NC(=O)OC)C(C)C)nc65)cc3-4)[nH]2)N(C(=O)C(NC(=O)OC)c2ccccc2)C1 (configuration not stated),IRF Lucia reporter activity,[1]; [4],0.857
COC(=O)NC(C(=O)N1CCCC1c1ncc(-c2ccc(-c3ccc(-c4cnc(C5CCCN5C(=O)C(NC(=O)OC)C(C)C)[nH]4)cc3)cc2)[nH]1)C(C)C.Cl.Cl (configuration not stated) (library stock concentration (final ~1000-fold dilution): 10 mM),IRF Lucia reporter activity,[3]; [5],0.948
same,IRF Lucia reporter activity,[3]; agonist: LPS (TLR4) 0.1 ug/mL,7.56
COC(=O)NC(C(=O)N1CCCC1c1ncc(-c2ccc(-c3ccc(-c4cnc(C5CCCN5C(=O)C(NC(=O)OC)C(C)C)[nH]4)cc3)cc2)[nH]1)C(C)C.Cl.Cl (configuration not stated),IRF Lucia reporter activity,[1]; [4],5.97
COC(=O)NC(C(=O)N1CCCC1c1ncc(-c2ccc3c(c2)OC(c2ccccc2)n2c-3cc3cc(-c4cnc(C5CCCN5C(=O)C(NC(=O)OC)C(C)C)[nH]4)ccc32)[nH]1)C(C)C (configuration not stated) (library stock concentration (final ~1000-fold dilution): 10 mM),IRF Lucia reporter activity,[3]; [5],1.07
same,IRF Lucia reporter activity,[3]; agonist: LPS (TLR4) 0.1 ug/mL,1.16
COC(=O)NC(C(=O)N1CC2(CC2)CC1c1ncc(-c2ccc3c(c2)C(F)(F)c2cc(-c4ccc5nc(C6C7CCC(C7)N6C(=O)C(NC(=O)OC)C(C)C)[nH]c5c4)ccc2-3)[nH]1)C(C)C (configuration not stated),IRF Lucia reporter activity,[1]; [4],0.979
COC(=O)NC(C(=O)N1CCCC1C(=O)Nc1ccc(C2CCC(c3ccc(NC(=O)C4CCCN4C(=O)C(NC(=O)OC)C(C)C)cc3)N2c2ccc(C(C)(C)C)cc2)cc1)C(C)C (configuration not stated),IRF Lucia reporter activity,[1]; [4],0.973
COC(=O)NC(C(=O)N1CCCC1C(=O)Nc1ccc(C2CCC(c3ccc(NC(=O)C4CCCN4C(=O)C(NC(=O)OC)C(C)C)cc3)N2c2ccc(C(C)(C)C)cc2)cc1)C(C)C (configuration not stated) (library stock concentration (final ~1000-fold dilution): 10 mM),IRF Lucia reporter activity,[3]; [5],0.995
same,IRF Lucia reporter activity,[3]; agonist: LPS (TLR4) 0.1 ug/mL,1.21
COCC1CC(c2ncc(-c3ccc4c(c3)COc3cc5c(ccc6[nH]c(C7CCC(C)N7C(=O)C(NC(=O)OC)C(C)C)nc65)cc3-4)[nH]2)N(C(=O)C(NC(=O)OC)c2ccccc2)C1 (configuration not stated) (library stock concentration (final ~1000-fold dilution): 10 mM),IRF Lucia reporter activity,[3]; [5],0.767
same,IRF Lucia reporter activity,[3]; agonist: LPS (TLR4) 0.1 ug/mL,0.91
COC(=O)NC(C(=O)N1CCCC1c1ncc(-c2ccc(-c3ccc(-c4cnc(C5CCCN5C(=O)C(NC(=O)OC)C(C)C)[nH]4)cc3)cc2)[nH]1)C(C)C (configuration not stated) (library stock concentration (final ~1000-fold dilution): 10 mM),IRF Lucia reporter activity,[3]; [5],1.04
same,IRF Lucia reporter activity,[3]; agonist: LPS (TLR4) 0.1 ug/mL,4.15
COC(=O)NC(C(=O)N1CCCC1c1ncc(-c2ccc3c(c2)OC(c2ccccc2)n2c-3cc3cc(-c4cnc(C5CCCN5C(=O)C(NC(=O)OC)C(C)C)[nH]4)ccc32)[nH]1)C(C)C (configuration not stated),IRF Lucia reporter activity,[1]; [4],1.01
COC(=O)NC(C(=O)N1CCCC1c1ncc(-c2ccc(-c3ccc(-c4cnc(C5CCCN5C(=O)C(NC(=O)OC)C(C)C)[nH]4)cc3)cc2)[nH]1)C(C)C (configuration not stated),IRF Lucia reporter activity,[1]; [4],3.26
NC(=O)C(CCC(F)(F)F)N(Cc1ccc(-c2ncon2)cc1F)S(=O)(=O)c1ccc(Cl)cc1 (configuration not stated) (library stock concentration (final ~1000-fold dilution): 10 mM),IRF Lucia reporter activity,[3]; [5],0.94
same,IRF Lucia reporter activity,[3]; agonist: LPS (TLR4) 0.1 ug/mL,1.56
NC(=O)C(CCC(F)(F)F)N(Cc1ccc(-c2ncon2)cc1F)S(=O)(=O)c1ccc(Cl)cc1 (configuration not stated),IRF Lucia reporter activity,[1]; [4],1.3
CC1COCCN1c1cc(C2(S(C)(=N)=O)CC2)nc(-c2ccnc3[nH]ccc23)n1 (configuration not stated) (library stock concentration (final ~1000-fold dilution): 10 mM),IRF Lucia reporter activity,[3]; [5],0.193
same,IRF Lucia reporter activity,[3]; agonist: LPS (TLR4) 0.1 ug/mL,1.39
COc1cc(C=CC(=O)OCC[N+](C)(C)C)cc(OC)c1O (library stock concentration (final ~1000-fold dilution): 10 mM),IRF Lucia reporter activity,[3]; [5],0.894
same,IRF Lucia reporter activity,[3]; agonist: LPS (TLR4) 0.1 ug/mL,1.04
O=c1cc(N2CCOCC2)oc2c(-c3ccccc3)cccc12 (library stock concentration (final ~1000-fold dilution): 10 mM),IRF Lucia reporter activity,[2]; [5],0.353
same,IRF Lucia reporter activity,[2]; agonist: LPS (TLR4) 0.1 ug/mL,0.393
O=c1cc(N2CCOCC2)oc2c(-c3ccccc3)cccc12,IRF Lucia reporter activity,[1]; [6],0.627
O=c1nc(N2CCOCC2)oc2c(-c3cccc4c3sc3ccccc34)cccc12 (library stock concentration (final ~1000-fold dilution): 10 mM),IRF Lucia reporter activity,[3]; [5],0.298
same,IRF Lucia reporter activity,[3]; agonist: LPS (TLR4) 0.1 ug/mL,1.03
O=c1cc(N2CCOCC2)oc2c(-c3cccc4c3sc3ccccc34)cccc12 (library stock concentration (final ~1000-fold dilution): 2 mM),IRF Lucia reporter activity,[3]; [5],0.548
same,IRF Lucia reporter activity,[3]; agonist: LPS (TLR4) 0.1 ug/mL,7.23
O=c1cc(N2CCOCC2)oc2c(-c3cccc4c3sc3ccccc34)cccc12,IRF Lucia reporter activity,"[1]; library stock concentration (final ~1000-fold dilution): 2 mM, cytotoxicity flag (confluency mask): not cytotoxic",2.7
